High-throughput results as filed in PubChem.
Shown are actives, neighbours in structure and some others; about 2.7% of the full set was active somewhere.
SENP6 block = SENP6 protease inhibition | 330,000 compounds, 1.8% hits | Recombinant SENP6 catalytic domain, aminoluciferin luminescence | AID 2599 | inhibition, % at 10 µM;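 active = inhibition above about 50% at the single tested dose, limit read from the data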
SENP8 block-1 = inhibitors of human SENP8 protease; 360,000 compounds, 0.64% hits; Q96LD8; inhibition, % at 20 µM; recombinant SENP8, Nedd8 substrate fluorescence; AID 602440; in the data active = inhibition mostly above about 40%, no sharp cut-off; inactive = mostly below about 27%
HSP90 inh = blocks HSP90-mediated luciferase refolding in reticulocyte lysate. Rabbit reticulocyte lysate, luciferase refolding luminescence, 3 h. inhibition, % at 5.6 µM. 290,000 compounds, 0.91% hits. AID 1789;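 active = inhibition above the screen-wide mean plus 3 SD, computed separately per campaign, cut at about 16% in these data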;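 note: inhibitors lower the luminescence because luciferase stays unfolded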
SENP8 block-2 = SENP8 protease inhibition; AID 2540; inhibition, % at 10 µM; 330,000 compounds, 1.2% hits; Q96LD8; purified SENP8, Z-RLRGG-aminoluciferin cleavage, luminescence; in the data active = inhibition above about 50%
SENP7 block = blocks the human protease SENP7; Q9BQF6; recombinant SENP7, Z-RLRGG-aminoluciferin luminescence, 40 min; inhibition, % at 5 µM; 330,000 compounds, 1.5% hits; AID 434973;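 active = inhibition above about 50% at the single test dose, limit read from the data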
HSP90 inh confirm = HSP90 inhibition, confirmation assay; shares compounds with HSP90 inh; AID 1846; rabbit reticulocyte lysate, luciferase refolding luminescence, 3 h; inhibition, % at 5.9 µM; 2,300 compounds, 64% hits; in the data active = inhibition above about 18%
luciferase ctr = counter-screen for HSP90 inhibitors: inhibitors of firefly luciferase; 2,300 compounds, 48% hits; AID 1847; shares compounds with HSP90 inh; purified native firefly luciferase, luminescence; inhibition, % at 5.9 µM;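 active = inhibition above the mean inhibition of all tested sample wells plus 3 SD, cut at about 10% in these data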
Target sequence (P08659 whole entry, looked up): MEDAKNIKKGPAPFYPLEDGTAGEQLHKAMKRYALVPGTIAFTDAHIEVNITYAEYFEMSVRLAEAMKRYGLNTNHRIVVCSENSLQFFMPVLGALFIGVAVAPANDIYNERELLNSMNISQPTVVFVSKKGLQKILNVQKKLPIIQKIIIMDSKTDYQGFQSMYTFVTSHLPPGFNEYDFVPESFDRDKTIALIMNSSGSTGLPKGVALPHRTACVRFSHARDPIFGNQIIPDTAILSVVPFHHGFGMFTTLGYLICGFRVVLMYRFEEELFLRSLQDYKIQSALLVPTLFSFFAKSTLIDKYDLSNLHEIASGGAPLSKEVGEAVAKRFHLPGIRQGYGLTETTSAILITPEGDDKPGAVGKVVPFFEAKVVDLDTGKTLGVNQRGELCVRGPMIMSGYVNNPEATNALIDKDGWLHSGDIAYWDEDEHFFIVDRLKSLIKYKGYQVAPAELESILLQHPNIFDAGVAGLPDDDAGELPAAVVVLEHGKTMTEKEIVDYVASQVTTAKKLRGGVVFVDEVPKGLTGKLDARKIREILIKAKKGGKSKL
Each line names hits and unclear results; the compound was inactive in the other large screens (follow-up assays come after a bar, where shown).

Cc1ncoc1C(=O)N1CCCC(C(=O)c2cccc3ccccc23)C1 (stereo not drawn)	none
Cc1ccc(-c2nc3nc4ccccc4nc3n2Cc2ccco2)cc1	HSP90 inh 47.5 | HSP90 inh confirm 20.4 | luciferase ctr inactive
Cn1c(NCc2ccccc2)nc2cc(-c3ccccc3)sc2c1=O	none (no result: SENP6 block, HSP90 inh, SENP8 block-2, SENP7 block)
Cc1ccc(NC(=O)c2ccc3c(c2)C(=O)N(Cc2cccnc2)C3=O)c(C)c1	none
O=C(Nc1nc2cc3c(cc2s1)OCO3)c1ccco1	HSP90 inh 25 (no result: SENP6 block, SENP8 block-2, SENP7 block) | HSP90 inh confirm 69 | luciferase ctr 68
COc1cc2[nH]c(=S)nc(NCC3CCCO3)c2cc1OC (stereo not drawn)	none
Cc1cc(/C=N/Nc2nc(N)ncc2[N+](=O)[O-])c(C)n1-c1cccc(C(F)(F)F)c1	HSP90 inh 34 (no result: SENP8 block-1) | HSP90 inh confirm 29 | luciferase ctr 16
COC(=O)c1ccc2c(c1)C(=O)/C(=C/c1ccc(O)cc1)O2	none (no result: SENP6 block, SENP8 block-2, SENP7 block)
Cn1c(Cc2ccccc2)nnc1SCC(=O)Nc1ccccc1	none
Cc1nc(NC(=O)c2ccc(F)cc2)sc1C(=O)Nc1ccc2c(c1)CCC2	HSP90 inh 39 | HSP90 inh confirm 46 | luciferase ctr inactive
Cc1ccccc1NC1=C/C(=N\S(=O)(=O)c2ccc(C(=O)O)cc2)c2ccccc2C1=O	SENP6 block 94, SENP8 block-1 88, HSP90 inh 98, SENP8 block-2 95, SENP7 block 69 | HSP90 inh confirm 96 | luciferase ctr inactive
O=C(Nc1cc2ccccc2oc1=O)c1ccccc1	HSP90 inh 25, SENP8 block-2 94, SENP7 block 98 | HSP90 inh confirm 86 | luciferase ctr 74
COc1cc(C=C2C(=O)c3ccccc3C2=O)cc(OC)c1OC	HSP90 inh 21 | HSP90 inh confirm inactive | luciferase ctr inactive
O=C(NNC(=S)NC(=O)c1ccc(F)cc1)c1cccnc1	none
O=C(O)c1ccccc1NC(=O)c1cc2ccccc2oc1=O	HSP90 inh 23 | HSP90 inh confirm inactive | luciferase ctr inactive
CCc1nnc(N/N=C/c2ccccc2F)n1N	HSP90 inh 80 | HSP90 inh confirm inactive | luciferase ctr inactive
CN(C)c1ccc(NC(=S)c2ccccn2)cc1	HSP90 inh 66 (no result: SENP6 block, SENP8 block-2, SENP7 block) | HSP90 inh confirm 94 | luciferase ctr 90
COc1cccc(C(=O)NNC(=S)NC2CCCCC2)c1	none
COc1cccc(NC(=O)c2sc(NC(=O)c3ccncc3)nc2C)c1	HSP90 inh 79 | HSP90 inh confirm 80 | luciferase ctr 41
Cc1ccc(-c2cnn3c(N4CCOCC4)cc(C)nc23)cc1	HSP90 inh 39.7 | HSP90 inh confirm 47.7 | luciferase ctr 53.5
CCc1ccccc1N(CC(=O)N1CCCC1)S(C)(=O)=O	HSP90 inh 22.2 | HSP90 inh confirm inactive | luciferase ctr inactive
O=C(CSc1nc2ccccc2o1)N1N=C(c2cccs2)CC1c1ccc(F)cc1 (stereo not drawn)	none
Cc1ccccc1NC(=O)CON=C(N)c1ccccc1	none (no result: HSP90 inh)
COc1cc2c(C#N)c(N3CCOCC3)nc(N)c2c(N)n1	none
O=[N+]([O-])c1cccnc1N/N=C/c1ccccc1O	SENP6 block 93, HSP90 inh 22, SENP8 block-2 87, SENP7 block 97 | HSP90 inh confirm inactive | luciferase ctr inactive
CC1CCN(c2nc3ccc(C(=O)N4CCN(Cc5ccccc5)CC4)cc3s2)CC1	HSP90 inh 69.8 | HSP90 inh confirm 65.4 | luciferase ctr 10.1
CC(C)(C)c1ccc(OCC(O)CN2CCN(c3ccccn3)CC2)cc1 (stereo not drawn)	HSP90 inh 40 | HSP90 inh confirm inactive | luciferase ctr inactive
S=C(NCc1cccnc1)c1ccccc1	HSP90 inh 19 | HSP90 inh confirm inactive | luciferase ctr inactive
CCc1cc2c(-n3nc(C)cc3C)ncnc2s1	HSP90 inh 39 | HSP90 inh confirm inactive | luciferase ctr inactive
NS(=O)(=O)c1ccc(CNC(=O)c2ccc(NS(=O)(=O)c3ccc4[nH]c(=O)[nH]c4c3)cc2)cc1	none (no result: HSP90 inh)
COc1cccc(Sc2nc(-c3ccccc3)ncc2S(C)(=O)=O)c1	HSP90 inh 26 | HSP90 inh confirm inactive | luciferase ctr 14
COCCNC(=O)c1cc(-c2cccc(OC)c2)on1	none
O=C(Nc1cccc(NC(=O)c2cccc(F)c2)n1)c1cccc(F)c1	none
O=C(CSc1ncccc1C(=O)O)c1ccc2ccccc2c1	HSP90 inh 96 | HSP90 inh confirm 93 | luciferase ctr inactive
COc1ccc(/C=N/Nc2cc(C)nc(N)n2)cc1	none
COc1ccc(-n2nc(C(=O)NCC(=O)N3CCN(Cc4ccccc4)CC3)c3ccccc3c2=O)cc1	HSP90 inh 24 | HSP90 inh confirm inactive | luciferase ctr inactive
Cc1cc(N2CCOCC2)n2ncc(-c3ccc(Cl)cc3)c2n1	HSP90 inh 35.2 | HSP90 inh confirm 48.3 | luciferase ctr 55.4
CCOC(=O)C1=C(c2ccccc2)N2CCS(=O)(=O)N=C2S1	none
O=C1NC(c2ccc(Cl)c([N+](=O)[O-])c2)Nc2ccccc21 (stereo not drawn)	none
O=C1/C(=C\c2ccco2)CCC/C1=C\c1ccco1	none
O=C(N/N=C1/CCc2ccccc21)C1CC1	none
COC(=O)Cc1c(C)nc2nc(-c3ccc(Cl)cc3)[nH]n2c1=O	none
CC(C)(C)NC(=O)C(=O)NNC(=O)c1ccco1	none
COc1ccccc1NC(=O)c1coc(=O)c(Br)c1	HSP90 inh 55 | HSP90 inh confirm 83 | luciferase ctr inactive
CC(C)(C)C(=O)OCc1nc(-c2ccc(Cl)cc2)cs1	none
O=C(CSc1nc(-c2ccccc2)nc2ccccc12)Nc1nccs1	HSP90 inh 22 | HSP90 inh confirm inactive | luciferase ctr inactive
CCc1c(C)[nH]c2ccccc2c1=O	none
Cc1ccc(NC(C)C(=O)N/N=C/c2ccc([N+](=O)[O-])s2)cc1 (stereo not drawn)	HSP90 inh 35 | HSP90 inh confirm inactive | luciferase ctr inactive
CC(C)CC(=O)NC(=S)Nc1ccc(N2CCCC2)c(Cl)c1	none
Cn1cnnc1SCc1ccc(F)c2ccccc12	none
CCN1CCN(C(=O)CN(c2cc(OC)ccc2OC)S(C)(=O)=O)CC1	none
c1ccc(COc2cccc(CNCc3cccs3)c2)cc1	none
Cc1cnc(C(=O)Nc2ccc3c(c2)CCC3)cn1	HSP90 inh 17 | HSP90 inh confirm 27 | luciferase ctr 18
CCNS(=O)(=O)c1ccc2nc(NC(=O)c3cccnc3)sc2c1	HSP90 inh 28.8 | HSP90 inh confirm inactive | luciferase ctr inactive
O=S(=O)(O)c1cc(O)c2c(O)c(N=Nc3cc(Cl)ccc3O)c(S(=O)(=O)O)cc2c1	none
